MCF10A rereplic – inducers of DNA re-replication in MCF 10A breast cells; MCF 10A DNA re-replication, Hoechst nuclear intensity, 48 h; Potency, µM (doses to about 46.1 µM), inactives show at the top dose activity, positive = re-replication, usual class: activators; 350,000 compounds, 2.9% hits; also: potency is read from the fitted curve at half-maximal effect; % of control where 0% means no effect; nearly all actives have a fitted effect of over 50% in size
SW480 rereplic – inducers of DNA re-replication in SW480 colon cancer cells; SW480 DNA re-replication, Hoechst DNA content imaging, 48 h; Potency, µM (highest dose often 46.1 µM), for inactives: at the top dose re-replication activation, most hits filed as activators; 340,000 compounds, 1.8% hits; AID 624297; also: potency is read from the fitted curve at half-maximal effect; % of control where 0% means no effect; nearly all actives have a fitted effect of over 55% in size
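First, 250 cells per well were seeded. Next, compound or vehicle (23 nL) was pinned in, plates sat 48 hr at 37 C. Finally Hoechst was added for 40 min before fluorescence scanning.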
IL1B secr inh – blocks inflammasome-driven IL-1 beta release; THP-1 LPS/ATP IL-1B secretion, AlphaLISA, 16 h; stronger effect = lower value; activity change, % at 57.5 µM; 360,000 compounds, 4.7% hits; AID 743279; in the data active = activity change below about -50%; inconclusive = mostly about -30% to -49%; also: % is scaled to controls: 0 for no effect and ±100 for the full control effect
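Secreted IL-1B measured by AlphaLISA bead assay after 16 h compound exposure of THP-1 cells; compounds (final up to 57.5 uM) added 1 h before LPS (250 ng/mL) and ATP (1.25 mM) stimulation; lower signal means less secretion.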
TDP1 cell CPT – DT40-hTDP1 cell growth loss with CPT | chicken DT40 Tdp1-/-;hTDP1 cells + 20 nM CPT, ATP luminescence, 48 h | Potency, µM (titrated, usually from 46.2 µM), for the others: at the top dose activity change, negative = growth inhibition, usual class: inhibitors | AID 686979 | 420,000 compounds, 12% hits; also: potency is read from the fitted curve at half-maximal effect; % is scaled to controls: 0 for no effect and ±100 for the full control effect; nearly all actives have a fitted effect of over 55% in size
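Chicken DT40 Tdp1-/- cells complemented with human TDP1, 400 cells/well, exposed to compounds plus 20 nM camptothecin for at least 48 h at 37 C; viability read as ATP content by CellTiter-Glo luminescence.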
Chronic BCR inh – blocks chronic active B-cell receptor signaling. ABC-DLBCL IkBa-CBG/CBR reporter, luminescence ratio, 4 h. Potency, µM (doses to about 46.1 µM), inactives show at the highest dose activity change, negative = inhibition, usual class: inhibitors. 340,000 compounds, 0.05% hits; active = well fitted inhibition curve with a large enough effect in the signal ratio, with a control signal flat, not every such curve was filed as active; inconclusive = small, poorly fitted or top-dose-only effect, or effect the other way, or a change in a side signal; the % refers to the signal ratio;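 also: potency is read from the fitted curve at half-maximal effect; plate controls were basal doxycycline-induced cells for no effect and cells given 10 µM MG132 for full effect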
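TMD8 ABC-DLBCL cells carrying doxycycline-inducible green luciferase fused to IkappaBalpha plus unfused red luciferase were exposed to compounds (up to 46 uM) for 4 hrs at 37C. Activity came from the overlap-corrected green/red luminescence ratio.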
TDP1 cell noCPT – qHTS for Inhibitors of human tyrosyl-DNA phosphodiesterase 1 (TDP1): qHTS in cells in absence of CPT; DT40 Tdp1-/- hTDP1 cells, no CPT, ATP luminescence, 48 h; Potency, µM (titrated, usually from 46.2 µM), without a hit: at the top dose activity change, negative = growth inhibition, most hits filed as inhibitors; 420,000 compounds, 15% hits; AID 686978, 2013; also: potency is read from the fitted curve at half-maximal effect; % is scaled to controls: 0 for no effect and ±100 for the full control effect; nearly all actives have a fitted effect of over 55% in size
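No-CPT arm: Tdp1-/-;hTDP1 DT40 cells (400/well) plus compounds, incubated ≥48 hr at 37 °C. Readout CellTiter-Glo luminescence.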
Starred values were filed as active, the others as inactive; ? = inconclusive; . = not tested or not shown; ! = a repeat was not active; [ ] = remark or other dose. Shown are actives, neighbours in structure and some others; about 19% of the full set was active somewhere. Unless noted, calls follow the shape of the dose curve; as a rule, active = well fitted curve in the direction sought with a large enough effect; inconclusive = small, poorly fitted or top-dose-only effect, or another doubt; inactive = no such curve, though single readings can be large; an effect the other way counts as inactive or inconclusive.

SMILES | MCF10A rereplic | SW480 rereplic | IL1B secr inh | TDP1 cell CPT | Chronic BCR inh | TDP1 cell noCPT
O=C(c1cccc2ccccc12)C1CCCN(C(=O)C2CCOCC2)C1 (centres undefined) | -10% | -1% | -4 | ? | ? | -12%
Cc1ccc(Nc2ncnc3c2cnn3-c2ccccc2)c(C)c1 | . | . | . | . | 14% | .
CCN(CC(=O)NCc1cccs1)C(=O)c1ccc(NS(=O)(=O)c2ccc(F)cc2)cc1 | 8% | -3% | 7 | -1% | 14% | -28%
Cc1ccc(OCC(=O)NNC(=S)NC(=O)C2CCCCC2)c(C)c1 | -1% | 4% | 75 | ? | 7% | 21µM*
O=C(O)C[C@H]1c2ccccc2S(=O)(=O)N1c1ccccc1 | 23% | -11% | -4 | ? | . | -25%
CCCCC(=O)N(C)c1c(C)nc2ccc(C(=O)N(CC)CCN(C)C)cn12 | . | . | 2 | 3% | . | 5%
O=C(O)c1ccc2c(ccc3nn(-c4ccc(/C=C/c5ccc(-n6nc7ccc8cc(C(=O)O)ccc8c7n6)cc5[S+](=O)([O-])[O-])c([S+](=O)([O-])[O-])c4)nc32)c1 | . | . | . | 9% | . | 0%
Cc1cc(C(=O)Nc2nc3c(C)cccc3s2)c(C)o1 | 25% | 0% | -1 | -26% | ? | -27%
COC(=O)c1c(NC(C)=O)c2c3c(sc2n1Cc1cc(C)ccc1C)CCCC3 | . | . | . | -18% | . | -56%
O=C(Cc1ccsc1)N1CCN(S(=O)(=O)c2ccccc2F)CC1 | 0% | -6% | 15 | -16% | 3% | -1%
COC(=O)c1c(C)n(-c2ccc(C)cc2)c2ccc(O)cc12 | ? | ? | 20 | 35µM* | 3% | 18µM*
CS(=O)(=O)CCSc1ncccc1C(=O)NCc1cccs1 | 0% | 0% | -3 | -3% | ? | -2%
COc1ccccc1N1CCN(C(=O)c2[nH]c(C(F)(F)F)nc2-c2ccccc2)CC1 | . | . | 83 | 6.5µM* | . | 5.8µM*
CCN(CC(=O)Nc1ccc(OC)cc1)C(=O)c1ccc2[nH]c3c(c2c1)CC(C)CC3 (centres undefined) | 1% | -28% | ? | ? | ? | ?
COc1ccc(-n2nc3c(N4CCC(C(=O)NCc5ccccc5C)CC4)nnc(C)c3c2C)cc1 | ? | ? | -95* | 18µM* | 4% | 7.3µM*
Cc1cc2cc(C=O)c(Cl)nc2cc1C | -1% | 9% | -11 | ? | -3% | 18µM*
O=C(O)c1ccccc1NS(=O)(=O)c1ccc(NNC(=S)Nc2ccc(OC(F)F)cc2)c([N+](=O)[O-])c1 | 2% | -8% | -51* | ? | 10% | -29%
Cc1nn(C)c(C(=O)N/N=C/c2ccccn2)c1[N+](=O)[O-] | -9% | -1% | 13 | 1% | 0% | 7%
Cc1ccc(C(=O)CCNc2ccc(F)c(Cl)c2)o1 | 11% | -19% | -24 | 16µM* | ? | 16µM*
Cc1onc(-c2ccccc2Cl)c1C(=O)Nc1ccc(Br)cc1 | 10% | 7% | -7 | -24% | 15% | -29%
CC(=O)N(O)CCCCCNC(=O)CCC(=O)N(O)CCCCCNC(=O)CCC(=O)N(O)CCCCCN | ? | 2.5µM*! | 60 | 21µM*! | -5% | 12µM*!
O=C(NC(=S)NNC(=O)c1ccccc1O)c1cccnc1 | 2% | -30% | 0 | ? | ? | 21µM*
O/N=C/c1ccccc1Oc1ccccc1 | 0% | 5% | 18 | -12% | 1% | -23%
Cn1ccc2c(/C=C/c3ccc(F)cc3)cc3c(c21)C1CCC3O1 (centres undefined) | . | . | 14 | 26µM* | . | 12µM*
COCCNc1nc(Nc2ccc(Cl)cc2F)c2sccc2n1 | . | . | -11 | 13µM* | . | 16µM*
SMILES | MCF10A rereplic | SW480 rereplic | IL1B secr inh | TDP1 cell CPT | Chronic BCR inh | TDP1 cell noCPT
CN(C(=O)c1cccc(S(=O)(=O)N2CCOCC2)c1)c1c(N)n(Cc2ccccc2)c(=O)[nH]c1=O | 6% | 3% | -14 | -1% | 4% | 12%
Cc1cccn2c(=O)c(C=O)c(Cl)nc12 | ? | ? | -96* | 2.6µM* | ? | 2.3µM*
COc1ccc(C(=O)Nc2ccc3c(c2)CCCN3S(=O)(=O)c2ccc(C)cc2)cc1 | . | . | . | 21µM* | . | 13µM*
CC(=O)Oc1ccccc1C(=O)NC(C)CCc1ccccc1 (centres undefined) | ? | -2% | -72* | -19% | ? | ?
Cc1ccc(S(=O)(=O)N(Cc2ccccc2)C(C)C)cc1 | -2% | -16% | 0 | 18µM* | 9% | 18µM*
Cc1ccc(S(=O)(=O)N2CCc3ccccc3C2CN2C(=O)c3ccccc3C2=O)cc1 (centres undefined) | 21% | 2%[9.22 µM] | 0 | 22µM* | 7% | 11µM*
CCCCCCn1cnc2c(c1=O)c1nc3ccccc3nc1n2/N=C/c1ccco1 | -9% | -4% | -28 | ? | ? | 18µM*
COc1ccc(-c2ccc(CN3C(CC(C)C)C(=O)N(Cc4cn(Cc5ccco5)nn4)CCS3(=O)=O)cc2)cc1OC (centres undefined) | . | . | -18 | ? | . | 16µM*
CCCCn1nnnc1C1(C)CCC(=O)N1Cc1ccc(C)cc1 (centres undefined) | . | . | 16 | 5% | . | -9%
O=C1C(=Cc2ccco2)CCC1=Cc1ccco1 | ? | ? | -51* | 23µM* | . | 16µM*
CCc1c(C)c(C#N)c2[nH]c3ccccc3n2c1=S | ? | -58% | . | 12µM* | ? | 12µM*
CCCCN(C(=O)c1ccccc1Cl)C(CC(C)C)c1nc2ccccc2[nH]1 (centres undefined) | . | . | 9 | 21µM* | . | ?
CC(C)[C@H](NC(=O)Nc1cccc(C(F)(F)F)c1)C(=O)O | -2% | -2% | 33 | 21% | 1% | -1%
COc1cccc(C(O)c2nc(-c3ccc4ccccc4c3)cs2)c1 (centres undefined) | . | . | 15 | ? | . | -29%
O=C(NCc1ccccc1Cl)C1=CC=CN2CCS(=O)(=O)N=C12 | 10% | 9% | 11 | -7% | -6% | 20%
CCn1ncc(S(=O)(=O)NCc2ccccc2Cl)c1C | 0% | 0% | 23 | -11% | 2% | 19%
COc1ccc(S(=O)(=O)Nc2ccc3oc4c(c3c2)CCCC4)cc1 | . | . | . | ? | . | 21µM*

Screening results: PubChem, National Center for Advancing Translational Sciences (NCATS)
